Assay results as given in PubChem BioAssay (Tox21).
Results filed as inconclusive are left out. Values without a mark were called inactive. Activity calls are given as the source filed them. Calls come from the whole dose curve.

target: Peroxisome proliferator-activated receptor gamma (Homo sapiens) (UniProt P37231); experiment: qHTS assay to identify small molecule antagonists of the peroxisome proliferator-activated receptor gamma (PPARg) signaling pathway (AID 743191); settings: HEK293H PPARg-UAS-bla, beta-lactamase ratio, antagonist, 17 h; series mostly up to 62.6 µM; ratio activity, negative = inhibition: at the top concentration; note: nearly all actives have a fitted effect of over 30% in size
Sequence (P37231 whole entry, looked up): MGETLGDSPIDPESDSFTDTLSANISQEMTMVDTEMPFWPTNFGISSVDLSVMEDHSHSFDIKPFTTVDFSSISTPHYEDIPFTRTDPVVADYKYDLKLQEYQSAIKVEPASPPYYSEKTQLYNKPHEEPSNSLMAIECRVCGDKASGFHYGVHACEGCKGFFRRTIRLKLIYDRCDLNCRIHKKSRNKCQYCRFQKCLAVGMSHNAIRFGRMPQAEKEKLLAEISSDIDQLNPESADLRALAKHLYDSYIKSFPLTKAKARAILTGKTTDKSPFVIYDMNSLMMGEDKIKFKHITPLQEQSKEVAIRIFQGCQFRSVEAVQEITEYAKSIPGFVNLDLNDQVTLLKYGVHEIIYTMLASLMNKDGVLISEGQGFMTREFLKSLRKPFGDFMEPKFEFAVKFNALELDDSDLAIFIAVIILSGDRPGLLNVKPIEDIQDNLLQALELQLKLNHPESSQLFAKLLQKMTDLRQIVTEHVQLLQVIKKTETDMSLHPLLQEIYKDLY
Description: U.S. Tox21 Program National Center for Advancing Translational Sciences [NCATS] NIH Chemical Genomics Center [NCGC] U.S. Environmental Protection Agency [EPA] National Institutes of Environmental Health Sciences [NIEHS] National Toxicology Program [NTP] U.S. Food and Drug Administration [FDA] Tox21 Assay Overview: The peroxisome proliferator-activated receptors (PPARs) are lipid-activated transcription factors of the nuclear receptor superfamily with three distinct subtypes namely PPAR alpha, PPAR delta (also called PPAR beta) and PPAR gamma (PPARg). All these subtypes heterodimerize with Retinoid X receptor (RXR) and these heterodimers regulate transcription of various genes. PPAR-gamma receptor (glitazone receptor) is involved in the regulation of glucose and lipid metabolism. To identify the compounds that inhibit PPAR-gamma signaling, GeneBLAzer PPAR gamma UAS-bla HEK293H cell line (Invitrogen, Carlsbad, CA, USA) containing a beta-lactamase reporter gene under control of an Upstream Activator Sequence (UAS) was used to screen the Tox21 compound library.
Tox21 Assay Protocol Summary: PPARg-bla cells were dispensed at 3000 cells/6uL/well in 1536-well black wall/clear bottom plates using a Multidrop Combi (Thermo Fisher Scientific, Waltham, MA) dispenser. After the assay plates were incubated at 37C and 5% CO2 for 5 h, 23 nL of compounds dissolved in DMSO, positive controls or DMSO only was transferred to the assay plate by a Pintool station (Kalypsys, San Diego, CA). The assay plates were incubated at 37C for 17 h. After 1 uL of LiveBLAzerTM B/G FRET substrate was added using a Bioraptr Flying Reagent Dispenser (FRD) workstation (Beckman Coulter, Indianapolis, IN, USA), the plates were incubated at room temperature for 1 h, and fluorescence intensity was measured by an Envision plate reader (PerkinElmer, Shelton, CT).
% is set by controls: 0 for no effect and ±100 for the full control effect; potency is the fitted concentration of half-maximal effect.

Compound	Potency	ratio activity, negative = inhibition
CC(C)c1ccc(OP(=O)(Oc2ccc(C(C)C)cc2)Oc2ccc(C(C)C)cc2)cc1	38.9 µM (active)	
Cc1ccc(N)c(C)c1	inactive	
COc1ccc2c(c1OC)C(=O)O[C@H]2[C@@H]1c2cc3c(cc2CCN1C)OCO3		2.25%
O=C(O)c1cc(Cl)ccc1Cl		-2.33%
C=CCOC(=O)C(C)(C)OC(=O)c1cc(-n2c(=O)cc(C(F)(F)F)n(C)c2=O)ccc1Cl		3.74%
CC(C)c1ccc(NC(=O)N(C)C)cc1		10.6%
CC(Cl)C(=O)O (stereo not given)		8.05% [at 81.1 µM]
Nc1ccc2c(c1)Cc1ccccc1-2		-8.75%
O=C([O-])c1ccccn1.O=C([O-])c1ccccn1.O=C([O-])c1ccccn1.[Cr+3]		8.55%
CCCC1CCCCN1 (stereo not given)		11.1%
C=CCSSCC=C		-2.08%
N#CC1(N=NC2(C#N)CCCCC2)CCCCC1		14.1%
CN[C@@H](C)[C@H](O)c1ccccc1		1%
C[C@H]1O[C@H](OC2[C@@H](O)[C@@H](O)C(O)[C@H](O)[C@H]2O)[C@@H](N)C[C@@H]1N=C(N)C(=O)O (stereo not given in full)		3.47%
CCOP(=O)(SC(C)CC)N1CCSC1=O (stereo not given)		-19%
CN(C)N		-2.58%
CCC(C)Cl (stereo not given)		14%
OCCCl		9.86%
CC(Oc1cccc(Cl)c1)C(=O)O (stereo not given)		-1.27%
CCc1cnc(C2=NC(C)(C(C)C)C(=O)N2)c(C(=O)O)c1 (stereo not given)	inactive	

Compound	Potency	ratio activity, negative = inhibition
ClCc1ccccc1Cl		2.64% [at 81.1 µM]
CCCCOC(=O)CCC(=O)OCCCC		4.25%
C[Si](Cn1cncn1)(c1ccc(F)cc1)c1ccc(F)cc1		15.5% [at 81.1 µM]
CCN(C(C)=O)c1cccc(-c2ccnc3c(C#N)cnn23)c1		10.4%
CCCCCCCCCCCCN=C(N)N		-16.9% [at 2.7 µM]
CN(C1CCCCC1)C1CCCCC1		13.1%
O=C(N[C@H]1CN2CCC1CC2)c1ccc2c(c1)OCCO2		-18.4%
C#CC(O)(C=CCl)CC (stereo not given)		-2.94%
CC(C)[C@@H](C(=O)O[C@@H](C#N)c1cccc(Oc2ccccc2)c1)c1ccc(Cl)cc1		22.3%
CC(CC(C(N)=O)(c1ccccc1)c1ccccc1)N(C)C (stereo not given)		5.65%
CON(C)C(=O)Nc1ccc(Cl)cc1		-27.8%
FC(F)OC(F)(F)C(F)Cl (stereo not given)		0.319%
NC(=O)CF		-0.0775%
COC1CC(=C(c2cccs2)c2cccs2)C[N+](C)(C)C1 (stereo not given)		-5.29%
O=C(N/N=C/c1ccc([N+](=O)[O-])o1)c1cc([N+](=O)[O-])cc([N+](=O)[O-])c1O		9.92%
CC(Cc1ccccc1)NCc1ccccc1Cl (stereo not given)		-5.68%
CCOP(=S)(S)OCC		1.06% [at 81.1 µM]
NC(=S)c1c(Cl)cccc1Cl		-22.1%
Cc1ccccc1		-11.3%
CCSCc1ccccc1OC(=O)NC		-6%
